KAT2A inh: inhibitors of human GCN5L2 histone acetyltransferase; Q92830; GCN5L2 HAT assay, ThioGlo1 CoA-SH fluorescence; Potency, µM (series often up to 58.9 µM), inactives show top-dose activity change, negative = inhibition, usual class: inhibitors; 390,000 tested, 0.21% active; AID 504327; note: potency is the fitted concentration of half-maximal effect
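GCN5L2 (20nM final) in 50mM HEPES, 0.1mM EDTA pH 7.5, 0.01% Tween-20 was preincubated 15 min at room temperature with compound, then given ThioGlo1 (50uM), H3(1-25) peptide (75uM) and acetyl-CoA (70uM); CoA-thiol fluorescence (Ex340/Em540) was read at 0 and 20 min.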
RECQ1 inh: inhibitors of human RECQ1 DNA helicase; RECQ1 DNA unwinding, red fluorescence kinetic read; 240,000 tested, 0.54% active; Potency, µM (top dose mostly 57.3 µM), for the others: at the highest dose activity, negative = inhibition, hits mostly inhibitors; P46063;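 note: potency is the fitted concentration of half-maximal effect; plate controls were vehicle for no effect and no enzyme for full effect; nearly all actives have a fitted effect of over 30% in size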
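RECQ1T1 50 nM; forked duplex (20 bp + 30-nt ss tails) 200 nM, ATP 2 mM final; pH 8.0, 2 mM MgCl2, 2.5 ug/ml poly(dI-dC); 15 min compound preincubation; discontinuous kinetic read over 2 h at RT.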
BLM inh: Bloom syndrome helicase (human) inhibition; AID 2528; 350,000 tested, 0.2% active; recombinant BLM DNA unwinding, fluorescence dequenching; Potency, µM (titrated, usually from 56.1 µM), for the others: at the top dose activity change, negative = inhibition, usual class: inhibitors;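 note: potency is the fitted concentration of half-maximal effect; plate controls were vehicle for no effect and no enzyme for full effect; nearly all actives have a fitted effect of over 35% in size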
FEN1 inh: blocks human flap endonuclease 1. 390,000 tested, 0.35% active. Recombinant FEN1 flap cleavage, fluorescence, 15 min. Potency, µM (top dose mostly 114 µM), without a hit: at the top dose activity change, negative = inhibition, usual class: inhibitors; note: potency is the fitted concentration of half-maximal effect; nearly all actives have a fitted effect of over 65% in size
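Potency values derive from four-parameter Hill fits of normalized qHTS data. The reaction used 10 nM FEN1 preincubated 15 min at room temperature with compound, then 50 nM DNA substrate, read at 0 and 15 min.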
PI5P4Ka inh: inhibitors of human PI5P4K alpha. P48426. PI5P4Kalpha enzyme, ADP-Glo luminescence, 60 min; active compounds read low. max response, %. 330,000 tested, 1.2% active; active = max response of -50% or lower; inconclusive = between -30% and -50%; inactive = -30% or higher; note: value at the top dose of about 77 µM
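Luminescence from ADP-Glo served as readout of PI5P4Kalpha activity in a qHTS format. Reaction: enzyme, substrate, compound, ATP at 5 microM final, 60 min at RT.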
APEX1 inh: inhibitors of human APE1 endonuclease; P27695; recombinant APE1, TAMRA/BHQ-2 abasic DNA cleavage fluorescence; Potency, µM (series often up to 65.8 µM), for the others: at the top dose activity change, negative = inhibition, actives largely listed as inhibitors; 350,000 tested, 0.35% active;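 note: potency is the fitted concentration of half-maximal effect; plate controls were vehicle for no effect and reference inhibitor for full effect; nearly all actives have a fitted effect of over 55% in size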
Target sequence (P27695 whole entry, looked up): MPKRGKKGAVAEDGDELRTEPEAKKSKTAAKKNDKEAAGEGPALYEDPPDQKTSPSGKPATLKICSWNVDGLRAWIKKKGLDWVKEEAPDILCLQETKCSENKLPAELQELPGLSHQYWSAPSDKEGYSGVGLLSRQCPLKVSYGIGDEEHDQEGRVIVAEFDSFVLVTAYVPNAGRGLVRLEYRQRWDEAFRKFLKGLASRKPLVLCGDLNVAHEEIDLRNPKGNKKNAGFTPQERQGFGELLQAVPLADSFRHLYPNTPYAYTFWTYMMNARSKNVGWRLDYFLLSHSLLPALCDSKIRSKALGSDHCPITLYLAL
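Endonuclease cleavage of a quenched abasic-site DNA duplex (50 nM) by APE1 (0.75 nM) was tracked by TAMRA dequenching. Compounds were preincubated with enzyme 15 min at room temperature; data normalized to buffer-only and DMSO wells plus NSC13755 control.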
ADP-Glo interf: ADP-Glo luciferase interference, PI5P4K counter-screen; shares compounds with PI5P4Ka inh; AID 743285; ADP-Glo detection counter-screen, luciferase luminescence, no enzyme; 1,100 tested, under 10 active; Potency, µM (highest dose often 76.9 µM), inactives show at the top dose activity change, negative = inhibition, most hits filed as inhibitors
* hit, by the source's call; i = inactive; ? = inconclusive; . = not tested or not shown; [ ] = dose if it differs, or a comment. The list is not random: actives were taken first. Their share in the collection is about 1.5%. Unless noted, calls come from the whole dose curve; as a rule, active = well fitted curve in the direction sought with a large enough effect; inconclusive = small, poorly fitted or top-dose-only effect, or another doubt; inactive = no such curve, though single readings can be large; an effect the other way counts as inactive or inconclusive. Unless noted, % is set by controls: 0 for no effect and ±100 for the full control effect.

SMILES | KAT2A inh | RECQ1 inh | BLM inh | FEN1 inh | PI5P4Ka inh | APEX1 inh | ADP-Glo interf
COc1ccc(N2C(=O)c3ccccc3NC2c2ccc(OC)c(COc3ccc(NC(C)=O)cc3)c2)cc1 (stereo not drawn) | . | . | . | -18.7% | . | . | .
COC(=O)NC(c1cccc(C)c1)[C@@]1(C(=O)OC)CCCC1=O (stereo partly drawn) | . | 14.0%[11.5 µM] | 0.7%[12.4 µM] | . | . | ? | .
CC(C)C[C@H](NC(=O)[C@H](C)NC(=O)CNC(=O)[C@H](CCCCN)NC(=O)[C@H](CCCN=C(N)N)NC(=O)[C@H](C)NC(=O)[C@H](Cc1ccccc1)NC(=O)[C@@H](N)CCCN=C(N)N)C(=O)N[C@@H](CCCN=C(N)N)C(=O)N[C@@H](CCC(N)=O)C(=O)N[C@@H](CCCCN)C(=O)N[C@@H](CC(N)=O)C(=O)N[C@H](C(N)=O)C(C)C | -14.8% | -0.4% | 3.2% | . | . | 13.2% | .
COC(=O)c1sc(-c2ccccc2)cc1NC(=O)Nc1ccc(Cl)cc1 | -5.2% | . | -7.6% | -27.3% | . | . | .
Cc1c(C(=O)O)cccc1-c1ccc(/C=C2\SC(=O)NC2=O)o1 | -5.8% | . | 4.3% | ? | -56.5* | -1.4% | -3.8%
COc1ccc2nc(SCC(=O)Nc3ccc(S(=O)(=O)N4CCCC4)cc3)c(C#N)cc2c1 | -2.7% | -1.1% | -2.8% | 2.1% | . | 0.5% | .
COC(=O)c1ccc(NC(=O)c2ccccc2C(=O)Nc2ccc(C(=O)OC)cc2)cc1 | . | . | . | 15.2% | 3.5 | . | .
COc1ccc2[nH]c(=O)c(CN(Cc3nnnn3Cc3ccco3)C3CCCCC3)cc2c1 | -20.2% | ? | ? | -12.7% | -59.1* | ? | -4.1%
CC(C)CO/N=C1/C[C@@H](O)[C@@H](O)[C@@H]2[C@@H]3C(=O)N([C@@H](C)c4ccccc4)C(=O)[C@H]3CC[C@H]12 | . | -0.7%[11.5 µM] | -0.7%[12.4 µM] | . | . | 13.5%[12.4 µM] | .
O=c1[nH]c(=S)[nH]c2n[nH]nc12 | . | . | . | -21.7% | . | . | .
CS(=O)(=O)Nc1ccc(C2=NN(C(=O)c3ccco3)C(c3ccccc3)C2)cc1 (stereo not drawn) | -4.0% | 6.0% | -0.1% | 5.5% | -51.4* | -1.5% | 3.0%
CN(CC(=O)Nc1c(Cl)cccc1Cl)C(=O)c1cccc(-n2cccc2)c1 | -25.7% | . | . | -10.6% | -78.0* | 4.23µM* | 0.9%
CC(C)Cc1ccc(CN2C(C)C(=O)N(Cc3cn(Cc4ccco4)nn3)CCS2(=O)=O)cc1 (stereo not drawn) | . | . | . | . | -64.5* | . | -4.5%
O=S(=O)(Nc1nc(-c2ccccc2)cs1)c1cc(Cl)ccc1Cl | ? | . | -16.3% | -3.2% | -50.5* | 14.0% | -1.9%
Cc1ccc(-c2ccc(CN3C(C)C(=O)N(Cc4cn(Cc5ccco5)nn4)CCS3(=O)=O)cc2)c(C)c1 (stereo not drawn) | . | . | . | . | -53.3* | . | -2.1%
COc1ccc(S(=O)(=O)Nc2cccc3cccnc23)c([N+](=O)[O-])c1 | . | . | . | 7.1% | . | . | .
O=C(NNc1ccccc1F)c1cccs1 | . | . | . | 39.8% | . | . | .
Cc1ccc(S(=O)(=O)N(CC(=O)Nc2ccccc2C(=O)O)c2ccccc2C)cc1 | -5.1% | 26.1% | -2.6% | 12.1% | -50.6* | 1.6% | 0.0%
COc1ccc(-c2coc3cc(O)ccc3c2=O)c(OC)c1O | -11.7% | 2.1% | -1.1% | . | . | 3.1% | .
Cc1ccc(C)c(NC(=O)CN(C)C(=O)c2cccc(-n3cccc3)c2)c1 | -16.7% | . | . | -18.3% | -60.0* | 2.99µM* | -1.0%
COc1ccc(OC)c(CNC(=O)c2cc3c(-c4ccc(OC)c(OC)c4)nn(C)c3s2)c1 | -23.0% | . | -12.9% | -13.6% | . | . | .
CCc1ccc(OC2=NS(=O)(=O)c3ccccc32)cc1 | -6.8% | i | -0.6% | 15.6% | -3.9 | 27.9% | .
CCCCn1c(N)c(N(CC(C)C)C(=O)c2cc(-c3ccco3)nc3ccccc23)c(=O)[nH]c1=O | -4.5% | . | . | 9.5% | -59.1* | 5.3% | 3.0%
CCC(C)n1c(SCC(=O)Nc2ccc3[nH]c(=O)[nH]c3c2)nc2ccccc2c1=O (stereo not drawn) | -6.7% | . | . | -24.3% | -50.3* | -11.4% | -0.5%
CCCCCCCCCCCCCCCCCCc1ccc(C(=O)/C=C/C(=O)O)cc1 | -4.0% | ? | . | . | . | ? | .
COc1ccc(Nc2ccc(Cl)cc2)c(C(=O)O)c1 | 3.6% | 10.5% | 0.3% | 13.6% | -52.0* | 1.9% | 2.4%
